These results are taken from publication PMC5540273 (PLoS ONE, 2017).

Some test systems named below: PRKD3; PRKG1; PRKG2; PRKX; PRP4; QSK; RAF1; RET; RIOK1; RIOK2; RIOK3; RIPK1; RIPK2; RIPK4; RIPK5; ROCK1; ROCK2; ROS1.
Conditions in all cases: concentration: 1 μM, replicates: in singlicate; n = 1
A further experiment concerns T1, PRKR.
T1 construct: gene EIF2AK2

The test system of another experiment is T2, PYK2.
T2 construct: gene PTK2B
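Note: KINOMEscan kinase panel screen.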

On to `COc1ccc(NC(=O)c2ccoc2)cc1-c1ccc(C(=O)NCC2CC2)cc1` [GW810437], for which the “%Inh” value in the experiment on PRKD3, with PRKG1, in the experiment with PRKG2, with PRKR, in the experiment on PRKX and in the experiment on PRP4 was 0% in each case. The “%Inh” value is given as 7% in the experiment on PYK2; 12% in the experiment with QSK; 0% in the experiment with RAF1; 0% in the experiment on RET; 8% in the experiment on RIOK1; 1% in the experiment with RIOK2. Besides, the “%Inh” value was determined as 5% in the experiment with RIOK3; 0% in the experiment with RIPK1; 4% in the experiment on RIPK2; 34% in the experiment on RIPK4; 14% in the experiment with RIPK5; 36% in the experiment with ROCK1. Also, the “%Inh” value in the experiment on ROCK2 and in the experiment on ROS1 was 0% throughout.

As for `O=C(Nc1n[nH]c2nc(-c3ccccc3O)ccc12)C1CC1` [SB-711880], the “%Inh” value in the experiment on PRKD3 worked out at 0%; with PRKG1, 0%; in the experiment with PRKG2, 28%; in the experiment on PRKR, 10%; with PRKX, 1%; with PRP4, 0%. Besides, the “%Inh” value came out at 4% in the experiment on PYK2; 33% in the experiment on QSK; 0% with RAF1; 0% with RET; 43% in the experiment with RIOK1; 0% in the experiment on RIOK2. Also, the “%Inh” value in the experiment with RIOK3 is on record as 33%; with RIPK1, 70%; in the experiment on RIPK2, 0%; in the experiment on RIPK4, 40%; with RIPK5, 0%; in the experiment on ROCK1, 0%. The “%Inh” value with ROCK2 and in the experiment with ROS1 was 0% throughout.

In the case of `CC(=O)Nc1cn2nc(Oc3cccc(NC(=O)c4cccc(C(F)(F)F)c4)c3)ccc2n1`, the “%Inh” value with PRKD3 amounted to 0%; in the experiment with PRKG1, 11%; with PRKG2 it was 13%; in the experiment on PRKR, 4%; in the experiment with PRKX, 0%; in the experiment with PRP4 it was 0%. In addition, the “%Inh” value in the experiment with PYK2 came out at 7%; with QSK, 0%; with RAF1 it was 99.8%; in the experiment on RET it was 100%; in the experiment on RIOK1, 0%; in the experiment with RIOK2, 0%. The “%Inh” value in the experiment on RIOK3 was 39%; in the experiment with RIPK1 it was 0%; with RIPK2, 67%; with RIPK4 it was 0%; with RIPK5, 0%; with ROCK1, 0%. Also, the “%Inh” value in the experiment on ROCK2 and with ROS1 was 0% throughout.

Consider `CC(C)c1nc(-c2cccc(NS(=O)(=O)c3c(F)cccc3F)c2)c(-c2ccnc(Nc3ccc(N4CCOCC4)nc3)n2)s1.Cl` [GSK1723980], for which the “%Inh” value in the experiment with PRKD3 is listed as 100%; with PRKG1, 0%; in the experiment with PRKG2, 0%; in the experiment with PRKR, 29%; in the experiment on PRKX, 7%; with PRP4 it was 0%. Further, the “%Inh” value with PYK2 was 25%; with QSK, 82%; in the experiment on RAF1, 99.4%; in the experiment on RET it was 99.6%; in the experiment on RIOK1 it was 25%; in the experiment on RIOK2, 0%. Moreover, the “%Inh” value in the experiment on RIOK3 amounted to 2%; in the experiment with RIPK1 it was 0%; in the experiment with RIPK2, 97.7%; with RIPK4 it was 2%; in the experiment with RIPK5 it was 81%; in the experiment on ROCK1, 6%. In addition, the “%Inh” value in the experiment on ROCK2 and in the experiment with ROS1 was 0% each time.

As to `COc1cccc(CC(=O)N2CCc3cc(-c4cn(C)c5ncnc(N)c45)ccc32)c1` [GSK2608899], the “%Inh” value is 0% in the experiment on PRKD3; 22% with PRKG1; 0% in the experiment with PRKG2; 15% in the experiment on PRKR; 3% in the experiment with PRKX; 0% in the experiment on PRP4. Further, the “%Inh” value with PYK2 is recorded as 25%; in the experiment with QSK it was 11%; in the experiment with RAF1, 0%; in the experiment on RET, 37%; in the experiment on RIOK1, 20%; in the experiment with RIOK2, 20%. The “%Inh” value with RIOK3 was found to be 17%; in the experiment with RIPK1, 100%; in the experiment on RIPK2, 35%; with RIPK4, 0%; with RIPK5 it was 58%; in the experiment on ROCK1 it was 23%. Besides, the results for the “%Inh” value in the experiment on ROCK2 and with ROS1 were 5% and 9%, respectively.
